# mHTT CaM bind – mutant huntingtin-calmodulin interaction inhibitors – biochemical, AlphaScreen, primary screen. P42858. AlphaScreen His-mHTT/GST-CaM binding, luminescence. inhibition, % at 15 µM. 190,000 tested, 3.6% active. AID 1671202, 2021;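 further: 0% = both proteins with DMSO and 100% = one protein alone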
# Target sequence (P42858 whole entry, looked up, stated change not applied): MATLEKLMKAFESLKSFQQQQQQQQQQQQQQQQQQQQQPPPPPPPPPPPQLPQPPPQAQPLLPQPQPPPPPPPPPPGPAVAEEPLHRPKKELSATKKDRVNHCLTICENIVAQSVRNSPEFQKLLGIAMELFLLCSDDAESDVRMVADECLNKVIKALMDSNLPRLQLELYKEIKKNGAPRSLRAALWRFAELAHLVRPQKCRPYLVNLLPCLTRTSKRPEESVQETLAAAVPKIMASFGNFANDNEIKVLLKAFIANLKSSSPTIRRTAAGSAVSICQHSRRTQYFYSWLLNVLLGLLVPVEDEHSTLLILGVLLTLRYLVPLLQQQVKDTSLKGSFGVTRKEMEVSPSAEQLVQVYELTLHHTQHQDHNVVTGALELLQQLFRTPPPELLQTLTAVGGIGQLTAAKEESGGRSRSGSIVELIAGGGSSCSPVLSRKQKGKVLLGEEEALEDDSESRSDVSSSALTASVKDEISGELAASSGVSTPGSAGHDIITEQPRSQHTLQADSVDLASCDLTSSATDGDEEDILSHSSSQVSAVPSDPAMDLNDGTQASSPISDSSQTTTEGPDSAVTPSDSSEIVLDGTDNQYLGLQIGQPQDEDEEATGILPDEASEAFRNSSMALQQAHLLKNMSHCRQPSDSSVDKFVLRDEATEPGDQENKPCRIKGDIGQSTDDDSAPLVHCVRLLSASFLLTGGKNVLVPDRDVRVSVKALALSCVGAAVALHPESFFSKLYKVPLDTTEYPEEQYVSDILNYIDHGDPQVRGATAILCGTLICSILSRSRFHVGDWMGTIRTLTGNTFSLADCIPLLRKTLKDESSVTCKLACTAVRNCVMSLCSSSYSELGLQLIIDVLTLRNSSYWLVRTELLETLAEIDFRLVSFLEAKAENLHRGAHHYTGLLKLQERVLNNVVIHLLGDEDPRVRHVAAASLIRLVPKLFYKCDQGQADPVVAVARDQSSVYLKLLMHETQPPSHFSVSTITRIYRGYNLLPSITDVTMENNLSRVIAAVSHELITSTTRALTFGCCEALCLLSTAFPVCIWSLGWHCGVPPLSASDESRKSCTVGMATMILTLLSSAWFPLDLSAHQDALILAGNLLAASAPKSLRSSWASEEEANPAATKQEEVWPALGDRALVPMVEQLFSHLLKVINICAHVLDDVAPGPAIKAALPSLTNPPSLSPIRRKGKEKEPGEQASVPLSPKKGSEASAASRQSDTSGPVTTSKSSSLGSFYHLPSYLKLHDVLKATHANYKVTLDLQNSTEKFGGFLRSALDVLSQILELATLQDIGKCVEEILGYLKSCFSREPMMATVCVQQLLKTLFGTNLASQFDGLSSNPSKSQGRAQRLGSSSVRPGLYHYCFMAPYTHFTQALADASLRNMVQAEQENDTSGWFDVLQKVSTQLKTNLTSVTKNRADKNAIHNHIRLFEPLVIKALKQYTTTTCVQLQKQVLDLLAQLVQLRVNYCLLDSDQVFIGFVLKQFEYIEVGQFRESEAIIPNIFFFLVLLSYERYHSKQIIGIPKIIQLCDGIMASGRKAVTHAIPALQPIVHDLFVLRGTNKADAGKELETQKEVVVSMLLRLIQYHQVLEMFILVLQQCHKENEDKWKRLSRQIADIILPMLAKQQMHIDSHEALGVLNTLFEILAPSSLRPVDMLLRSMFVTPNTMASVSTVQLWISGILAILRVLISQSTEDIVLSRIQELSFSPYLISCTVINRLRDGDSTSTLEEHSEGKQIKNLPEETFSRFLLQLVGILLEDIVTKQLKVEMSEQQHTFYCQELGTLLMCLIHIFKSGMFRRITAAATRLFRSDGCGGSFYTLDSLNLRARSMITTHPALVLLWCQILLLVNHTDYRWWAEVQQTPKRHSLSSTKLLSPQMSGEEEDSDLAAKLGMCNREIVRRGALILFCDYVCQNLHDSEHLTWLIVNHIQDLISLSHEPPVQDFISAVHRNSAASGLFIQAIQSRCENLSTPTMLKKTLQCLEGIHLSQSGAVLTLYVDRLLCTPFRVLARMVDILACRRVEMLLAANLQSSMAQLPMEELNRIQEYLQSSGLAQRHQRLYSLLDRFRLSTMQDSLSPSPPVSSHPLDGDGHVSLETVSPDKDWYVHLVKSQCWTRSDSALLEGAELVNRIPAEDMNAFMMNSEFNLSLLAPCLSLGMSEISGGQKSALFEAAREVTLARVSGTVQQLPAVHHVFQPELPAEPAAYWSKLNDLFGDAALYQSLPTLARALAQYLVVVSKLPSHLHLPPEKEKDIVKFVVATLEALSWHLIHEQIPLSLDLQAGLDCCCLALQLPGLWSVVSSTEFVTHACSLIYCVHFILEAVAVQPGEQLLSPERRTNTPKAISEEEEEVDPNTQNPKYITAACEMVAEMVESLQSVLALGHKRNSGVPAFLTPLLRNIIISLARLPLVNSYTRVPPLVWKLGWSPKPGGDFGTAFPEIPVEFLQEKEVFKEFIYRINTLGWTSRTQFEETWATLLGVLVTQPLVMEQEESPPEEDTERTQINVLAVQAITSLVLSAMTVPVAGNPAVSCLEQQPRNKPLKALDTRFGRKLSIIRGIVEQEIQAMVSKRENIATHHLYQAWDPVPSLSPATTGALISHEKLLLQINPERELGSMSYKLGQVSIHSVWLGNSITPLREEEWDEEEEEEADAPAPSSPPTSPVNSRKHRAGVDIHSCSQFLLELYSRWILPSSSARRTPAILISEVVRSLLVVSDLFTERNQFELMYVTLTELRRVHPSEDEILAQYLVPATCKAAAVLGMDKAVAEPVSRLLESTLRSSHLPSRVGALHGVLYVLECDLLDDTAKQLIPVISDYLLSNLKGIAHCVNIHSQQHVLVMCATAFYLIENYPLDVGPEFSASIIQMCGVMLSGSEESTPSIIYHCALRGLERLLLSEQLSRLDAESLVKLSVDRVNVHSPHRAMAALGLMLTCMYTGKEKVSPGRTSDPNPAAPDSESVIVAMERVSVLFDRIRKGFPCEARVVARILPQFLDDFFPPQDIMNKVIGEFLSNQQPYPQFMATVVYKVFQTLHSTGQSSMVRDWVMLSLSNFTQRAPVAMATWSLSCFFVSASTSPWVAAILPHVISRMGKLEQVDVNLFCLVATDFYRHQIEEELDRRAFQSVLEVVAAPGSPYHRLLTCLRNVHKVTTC
# Pf apPOL block – Pf-apPOL inhibitors, biochemical, fluorescence | Plasmodium falciparum apicoplast DNA polymerase (apPOL) | Recombinant Pf-apPOL, molecular beacon fluorescence, 1.5 h | inhibition, % at 10 µM | 210,000 tested, 0.25% active
# * = called active by the depositor; / = not tested or not shown. Only some compounds are listed: those with a hit (about 3.5% of all), similar ones and a draw of the others. No stated cut-off is given here; in the data, active means inhibition above about 50%; inactive means the rest.
SMILES,mHTT CaM bind,Pf apPOL block
COc1ccccc1/C=C/C1=NC(=C\c2coc3ccccc3c2=O)/C(=O)O1,7.0,-2.1
O=C(Nc1ccc(F)cc1)c1cccc(-c2cnc(N3CCCCC3)nc2)c1,-3.3,-4.7
Cc1nc(C)c(-c2csc(Nc3cccc(C(=O)O)c3)n2)s1,19.4,5.3
O=C1c2ccccc2C(=O)c2c1oc1c3c(ccc21)OCN(C1CCCC1)C3,78.0*,49.5
O=C(c1cccc(F)c1)N1CCC(n2nc(-c3ccsc3)ccc2=O)CC1,95.3*,-0.8
COc1ccc(C2=NC3(CCCCC3)N(CC(=O)Nc3cccc(Cl)c3)C2=O)cc1,37.6,-2.2
O=C1c2ccccc2C(=O)c2c1oc1c3c(ccc21)OCN(CC1CCCO1)C3 (stereo not drawn),39.8,9.6
O=C(Nc1ccc(Cl)c(C(F)(F)F)c1)C(NS(=O)(=O)c1cccs1)c1ccccc1 (stereo not drawn),100.0*,-8.5
COc1ccc(CN2CCC(N3CCCCC3)CC2)cc1OCc1ccccc1,0.3,-7.3
CC12CCC3C(CCC4CCCCC43C)C1CCC2N (stereo not drawn),100.0*,-1.2
C=CCn1c(SCc2nc3ccccc3[nH]2)nc2sc(C)c(C)c2c1=O,9.2,-7.1
Cc1ccc2n1CCn1cc(-c3ccc(Br)cc3)cc1-2,99.0*,-6.7
COCCN=C1Nc2ccccc2NC12CCCN(C(=O)c1ccccc1Cl)C2 (stereo not drawn),13.2,-0.7
O=C1C=CC(=NS(=O)(=O)c2ccc(Cl)cc2)C=C1,48.0,-6.4
Cc1cccc(C(=O)N2CCCN(c3cc(-c4ccc5c(c4)OCO5)[nH]n3)CC2)c1,17.8,5.0
Cc1ccc(NC(=O)Cn2nc(C(F)(F)F)c(Cl)c2C)cc1C,3.0,-2.2
Cc1oc2cc3oc(=O)c4c(c3cc2c1-c1ccccc1)CCC4,-9.0,14.0
Cc1cccc(CNC(=O)c2nn(C)c3c2CN(C(=O)c2ccccc2F)CC3)c1,42.7,-6.9
O=[N+]([O-])/C=C/c1ccc(-c2ccc(Cl)cc2)o1,84.4*,3.6
Cc1ccccc1NS(=O)(=O)c1cccc2cccnc12,-2.0,-7.7
COc1cc(OC)cc(C2=Cc3ccc(OC)cc3C(CC(C)=O)N2c2ccc(-c3cncnc3)cc2)c1 (stereo not drawn),37.2,-4.1
Cc1ccc(NC(=O)CSc2nc3c(c(=O)n2-c2ccc(Cl)cc2)SCC3)c(C)c1,-2.0,-0.3
N#C/C(=C\c1cccc(Br)c1)c1nc2ccccc2[nH]1,2.9,-2.4
O=C(Cc1ccc(Br)cc1)Nc1ncc([N+](=O)[O-])s1,12.5,-2.6
CC1(C)CC(=O)C2=C(C1)N=C1c3ccccc3C(=O)C1C2c1ccccc1Cl (stereo not drawn),13.0,10.7
SMILES,mHTT CaM bind,Pf apPOL block
COCCN(Cc1ccncc1)C(=O)c1ccc2nsnc2c1,-4.4,-2.1
O=C(NC1CCCCCC1)C1CCCN(c2ccncc2)C1 (stereo not drawn),-9.1,-0.7
COc1ccc(C=C2Oc3c(ccc4c3CN(Cc3ccco3)CO4)C2=O)cc1OC,58.0*,-29.1
COC(=O)C1=C(N)Oc2c(oc(CO)cc2=O)C1c1ccc(Cl)c(Cl)c1 (stereo not drawn),69.8*,-7.8
Cc1ccc(O)c(CN2CCCn3cccc3C2c2cccc(O)c2)c1 (stereo not drawn),100.3*,-3.9
O=C(c1cc(F)ccc1F)N1CCC2(CC1)NC(=O)N(Cc1ccc(Cl)cc1)C2=O,8.1,-1.3
Cc1ccc(C(=O)N2CCCCC2CCN(C)C)s1 (stereo not drawn),-0.6,-1.6
Cc1c(C)n(CC(O)CNC2CCCCC2)c2ccccc12 (stereo not drawn),3.0,-0.5
Cc1ccc(NC(=O)C2CC(=O)N(c3ccccc3C)C2)cc1Cl (stereo not drawn),11.1,-3.3
O=C(c1ccc(F)c(F)c1)N1CCC(CCOc2ccccc2F)CC1,-31.8,-0.4
COc1ccc(C2=NC3(CCCCCC3)N(CC(=O)Nc3ccc(Cl)cc3)C2=O)cc1,90.2*,-3.3
COC(=O)c1cc(Nc2ccc3c(c2)OCO3)c2cccc(F)c2n1,51.0*,-3.3
Cc1ccc(C2CC(c3ccco3)=Nc3ccccc3S2)cc1 (stereo not drawn),64.0*,-0.4
Cc1ccccc1C(=O)Nc1cc(C(=O)O)cc(C(=O)O)c1,-0.2,-0.2
N#CC1=C(N)OC2=C(C(=O)CC(c3ccccc3)C2)C1c1ccc(Cl)cc1Cl (stereo not drawn),68.8*,-6.5
CC(C)(C)C1CC=C2C(C#N)=C(N)C(C#N)(C#N)C(c3ccc(Cl)cc3)C2C1 (stereo not drawn),62.0*,-3.1
COc1ccc(-c2nc3n(n2)C(c2ccccc2)C2=C(CCCC2=O)N3)cc1OC (stereo not drawn),59.9*,-0.5
Cc1ccccc1NC(=O)CN1C(=O)C(c2ccc(F)cc2)=NC12CCCCC2,50.1*,-1.3
COCCN1C(=O)CN(Cc2ccc(C)cc2)C(=O)C1c1cccs1 (stereo not drawn),2.9,-4.5
CC(=O)c1ccc(O)c2c1C1C=CCC1C(c1ccc(Cl)cc1)N2 (stereo not drawn),64.1*,-7.1
Cc1ccc(-n2nc3c(c2NC(=O)c2ccc(Cl)cc2Cl)CS(=O)(=O)C3)c(C)c1,5.0,-2.9
Cc1ccc(-n2cnc(C(=O)NCc3cccnc3)n2)cc1,-1.4,0.8
Cc1nc2c(C(=O)N3CCCC(C)C3)cnn2c(C)c1Cc1ccc(Cl)cc1 (stereo not drawn),100.0*,-4.5
COc1ccc(/C=C2/SC(=Nc3ccccc3Cl)NC2=O)c(OC)c1,46.0,0.4
Cn1c(NC(=O)c2cc(-c3ccc(Br)cc3)nc3ccccc23)cc(=O)n(C)c1=O,37.0,-3.4
SMILES,mHTT CaM bind,Pf apPOL block
Cc1ccc(N2CCN(C(=O)c3ccc(N4CCNC(c5ccccc5)C4)nc3)CC2)cc1 (stereo not drawn),73.4*,1.7
Cc1cccc(NC(=O)N2CCC3(CC2)NC(=O)c2ccccc2N3C)c1,-10.4,0.2
CCC(C)NC(=O)Cn1cccc1-c1nc(-c2ccc(C)cc2)cs1 (stereo not drawn),-3.9,2.0
O=C(C=Cc1ccccc1)NCC1(O)CCc2ccccc2C1 (stereo not drawn),-0.3,2.4
O=C(c1ccc2cc[nH]c2c1)N1CCc2c(nc3cc[nH]n3c2=O)C1,-5.0,-3.3
O=C(O)CCn1c2c(sc1=O)C1c3ccccc3OCC1CS2 (stereo not drawn),26.0,1.2
O=C(c1ccc(Cl)c(Cl)c1)N1CCC(=O)N([C@H](COCc2cccc(C(F)(F)F)c2)Cc2ccccc2)CC1,100.1*,-3.9
CCC(=O)Nc1ccc(NC(=O)COc2cccc(C)c2)cc1,-2.3,-2.8
Cn1nc(C(=O)NCc2ccc(Cl)cc2)c2c1CCN(C(=O)c1cccc(F)c1)C2,31.3,2.1
O=[N+]([O-])c1ccc(CN2CCN(c3ccccc3F)CC2)o1,-1.9,-13.8
COc1cccc2cc(C(=O)Nc3cc(C)ccn3)c(=O)oc12,0.0,-2.6
CCOC(=O)c1cn(-c2ccc(N3CCC(C)CC3)nn2)nc1N,/,-13.2
COc1ccc(C2=NN3C(C2)c2cccc(OC)c2OC32CCCCC2)cc1 (stereo not drawn),50.0,-20.5
CCc1nc2c(NC(=O)c3cccs3)cccn2n1,0.9,-6.4
O=c1c2c(nc3cc(-c4ccccc4)[nH]n13)CCN(S(=O)(=O)c1ccc3c(c1)CCC3)C2,14.6,0.4
N#CC1=C(S)NC(O)(c2ccccc2)C([n+]2cccc3cc(Cl)ccc32)C1c1cccnc1 (stereo not drawn),59.0*,-3.7
Cc1ccc(C2CC(c3ccccc3Cl)Nc3nc(N)nn32)cc1 (stereo not drawn),66.6*,-2.7
COc1cc(/C=C2/C(=O)N(c3ccc(C)c(Cl)c3)N=C2C)ccc1O,52.0*,-2.4
O=C(O)Cc1ccc(N=Cc2cccc([N+](=O)[O-])c2O)cc1,11.0,20.2

# Bioassay records: PubChem BioAssay, University of Kansas High Throughput Screening Laboratory
